# Source: ChEMBL document CHEMBL4513216, “Probing the Open Global Health Chemical Diversity Library for Multistage-Active Starting Points for Next-Generation Antimalarials” (ACS Infect Dis, 2020)
# Among all 65,000 compounds or so, about 2,100 (3.2%) showed an effect of 50% or more. The median lay at about -52%. For the sample, strong results were picked, then their nearest neighbours and some compounds at random.
# Test system: Plasmodium falciparum
# Assay: Screen against P. falciparum Asexual Blood Stage (ABS), at 5uM
# Format: functional, Dd2
# Details: tested at 5 uM
row,Compound,INHIBITION [%]
1,CC(C)(C)C(=O)NCCNCc1ccc(Cl)c2cccnc12,77.7
2,CC(=O)N1CCC2(CC1)NC(=O)[C@H]1CN(Cc3cccnc3)C[C@H]12,-6.03
3,Cc1cccc(CN(Cc2ccc(C)o2)C2CC(C)(C)NC(C)(C)C2)n1,77.4
4,Cc1ccc(CC(=O)N2CCN(CC(O)c3ccccc3)CC2)cn1 (centres undefined),-130
5,Cc1nc(O)cc(CN2CC=C(c3cnn(-c4ccccc4)c3)CC2)n1,-90.2
6,CN(Cc1ccccc1)c1ncccc1CNC1CCC1,71.1
7,CN(CC1CCN(CCO)CC1)CC(O)c1ccc(F)c(F)c1 (centres undefined),76.5
8,Fc1cccnc1O[C@H]1CN(Cc2ccoc2)[C@@H]2CCCO[C@H]12,-26.7
9,O=C1CN(C(=O)c2ccc(F)cc2)CC(O)CN1Cc1cccs1 (centres undefined),88.8
10,c1cncc(COC[C@@H]2CCC[C@]23CNCCO3)c1,-12.9
11,CCN1CCC2(CC1)CC(NCc1cccs1)c1ccccc1O2 (centres undefined),85.8
12,Cc1ccc(C2(CN(C)Cc3sccc3C)CCNCC2)nc1,77.4
13,Cn1cc(CN2CC[C@]3(C[C@H](OCc4ccccn4)CO3)C2)cn1,-37.1
14,CN(C)[C@@H]1CN(C(=O)Cc2cccc(F)c2)[C@@H]2CCCO[C@H]12,24.8
15,NCC1[C@H]2CN(CCc3ccccc3)C[C@@H]12 (some centres undefined),86.8
16,CCNC(=O)NC[C@H]1C[C@@H]2CCN1C[C@@H]2c1cc(-c2cccs2)nn1C,-58.2
17,COc1cc(CNCCNC(=O)c2ccc(O)cc2)ccc1SC,26.9
18,Cc1nc(N2C[C@H]3CNC[C@H]3C2)c2sccc2n1,-54.7
19,CCC(O)(CNCc1cc[nH]n1)c1ccc(Br)cc1 (centres undefined),76.4
20,CN1CCCCC1c1ccc(-n2ccnc2)nc1 (centres undefined),-5.64
21,Cc1cccc(CN2C[C@@H]3COC[C@H](NS(C)(=O)=O)[C@@H]3C2)n1,-96.6
22,Cc1nc(CC(=O)N2CCCC[C@H](N(C)C)C2)cs1,-56.95
23,O=C(Cc1ccc(F)cc1)N1CCN(CC(O)C2CC2)CC1 (centres undefined),1.79
24,c1cc(COC[C@@]23CCC[C@@H]2CN(C2CCOCC2)C3)ccn1,-24.5
25,c1ccc(O[C@@H]2CC[C@H]3[C@H]2OCCN3CC2CCOCC2)nc1,-83.6

row,Compound,INHIBITION [%]
1,c1ccc2c(c1)CCC21CN(CCc2ccncc2)CCO1 (centres undefined),-30.5
2,O=C(CC1CCCC1)NCCNCc1cccc2c1OCCO2,71.6
3,O=C(Cc1ccccn1)N1C[C@H]2CN(Cc3ccccn3)C[C@H]2C1,-68.5
4,CCN1CCc2[nH]cnc2C12CCN(c1ccc(Cl)cn1)CC2,42.9
5,Cc1noc(C)c1CN1CCCC2(C1)CN(c1nccs1)CCO2 (centres undefined),18.6
6,c1ccc(O[C@@H]2CO[C@@]3(CCCN(CC4CCOCC4)C3)C2)nc1,3.78
7,Cc1cc(C)n2nc(C(=O)N[C@H]3C[C@H]4CN(C)CCN4C3)cc2n1,-13.9
8,Cc1ncc(CNCCO)c2cc(C(=O)c3ccc(Br)cc3)oc12,89.3
9,CCOC[C@@H]1CCC[C@@]12CN(Cc1cccnc1)CCO2,-129
10,COc1ccc(C(=O)C2CCCN(Cc3cnn(C)c3C)C2)c(OC)c1 (centres undefined),39.5
11,O=C(c1cscn1)N1CCN2C[C@H](OCc3cccnc3)C[C@H]2C1,-55.9
12,CNCC[C@H]1CC(C)(C)Oc2ccc(OC)cc21,73.8
13,C[C@@H]1CN(C2CCOC2)C[C@]12CCN(c1cccnc1)C2=O (some centres undefined),-78.9
14,O=C(C1CCCCC1)N1C[C@H]2CNC[C@H]2C1,44.5
15,CC(C)=CCN1C[C@@H]2CC[C@H]1CN(C(=O)Cc1c(C)[nH]c(C)nc1=O)C2,-28.2
16,Cn1ccnc1CN1CCC2(CC(=O)N(c3ccccn3)C2)C1 (centres undefined),-145
17,CNc1ncccc1C(=O)N1CCC2(CCN(C)C2)CC1,-89.3
18,CCNC(=O)[C@H]1CN(Cc2ccccc2)C[C@@H]1C(=O)c1ccccc1,-76.3
19,COc1ccccc1C1(CNCc2ccc(C#N)cc2)CCOCC1,76.6
20,O=C(Nc1cccnc1)[C@H]1CN(Cc2ccco2)C[C@H]2OCC[C@@H]12,-115
21,Cc1nc(COC[C@H]2CC[C@H]3NCC[C@H]3O2)cs1,-29.9
22,COCCNC(=O)[C@@]12CCO[C@@H]1CCN(Cc1ccncc1)C2,-51.1
23,CC(=O)N1CCC2(CCN(CC(C)C)C2)C1 (centres undefined),-17.7
24,CN1C(=O)C2(CCN(Cc3cccnc3)CC2)c2cccc(F)c21,-61.4
25,CCN1CCNC(=O)C12CCN(C(=O)c1ccccn1)CC2,-86.3

row,Compound,INHIBITION [%]
1,N#CC1CCCN(c2nc(-c3ccccc3)nc3c2CCNCC3)C1 (centres undefined),79.9
2,O=C1N(c2ccsc2)CCC12CCCN(Cc1ccccn1)C2 (centres undefined),-30.2
3,CC[C@H](C)[C@@H](CO)NC(C)Cc1ccc(Cl)cc1 (some centres undefined),18.9
4,CNC(=O)CN1CC[C@H]2CN(C(=O)c3ccc(C)nc3)C[C@H]2C1,-17.9
5,CS(=O)(=O)N1C[C@@H]2CC[C@H]1CN(Cc1ccncc1)C2,-82.5
6,Clc1ccccc1CCN1CCN(c2ccc3nncn3n2)CC1,74.9
7,CN(Cc1cc(Cl)cc2cccnc12)CC1CCN(CCO)CC1,88.7
8,Clc1ccc(-c2ccc(C3CNCCO3)nc2)cc1 (centres undefined),85.9
9,c1c[nH]c2nc(C3CCCNC3)nc-2c1 (centres undefined),-172
10,CNS(=O)(=O)CC(=O)NC(C)Cc1ccccc1Br (centres undefined),-184
11,NCCC(Cc1ccccc1)c1ccco1 (centres undefined),84.1
12,Cc1c(C2SCC(=O)Nc3c2c(O)nn3C2CCCCC2)cnn1C (centres undefined),-53.5
13,Cc1nc(CC(=O)N2CCN(C)CC2c2ccccc2)cs1 (centres undefined),-76.9
14,CC(C)CCN1C[C@@H]2C[C@H](C(=O)Nc3cccnc3)[C@H](C1)O2,-112
15,CC(Cc1c(F)cccc1F)NC(=O)CN(CC(N)=O)C(C)C (centres undefined),-23.8
16,CC(O)CN1CCC(CNCc2cccc(Br)c2)CC1 (centres undefined),87.8
17,Cc1ccc(N2C[C@@H]3CN(Cc4csc(C)n4)CCO[C@@H]3C2)nn1,-106
18,CN1C[C@@H]2C[C@H](C(=O)Nc3cccnc3)[C@H](C1)O2,-69.3
19,COc1cc(CNCC(O)c2ccc(C)cc2)cc2c1OCCO2 (centres undefined),48.2
20,O=C1NC[C@H]2CN(Cc3ccccn3)CCN12,-9.08
21,CN1CCOCC2(CCCN(C(=O)Cc3ccncc3)C2)C1 (centres undefined),-195
22,c1cc(COC[C@]23COC[C@H]2CN(CC2CCC2)C3)ccn1,-81.5
23,CN1CC[C@H]2OCC[C@@]2(C(=O)NCCc2ccccn2)C1,12.7
24,CC(O)CN1CCC(CNCc2cccc(OC(F)(F)F)c2)CC1 (centres undefined),80.1
25,c1cncc(CO[C@H]2CC[C@H]3[C@@H]2OCCN3C2CCOCC2)c1,-57.8

row,Compound,INHIBITION [%]
1,Cc1cccc(CN2C[C@@H]3CC[C@H]2CN(Cc2[nH]cnc2C)C3)n1,50.9
2,CNC(=O)[C@H]1C[C@@H]2CN(C(=O)c3cncc(C)c3)C[C@@H]2N1C,-93.3
3,O=C1CSC(c2ccc(O)c(Cl)c2)c2c(n(C3CCOCC3)[nH]c2=O)N1 (centres undefined),-57.7
4,CCCC12CN3CC(C)(CN(C1)C3c1[nH]c(=O)[nH]c(=O)c1C)C2=O (centres undefined),-167
5,Fc1ccccc1-c1cc(N2[C@@H]3CC[C@H]2CNC3)n2nccc2n1,-59
6,CN1CCn2c(-c3ccccc3)cnc2C12CCN(CC1CC1)CC2,80.9
7,CN(CCc1ccccc1)Cc1c(C2CC2)[nH]c2ncccc12,-22.1
8,CN(C)C[C@@H]1CN(C2CCN(c3ccc(Cl)cc3)CC2)C[C@@H]1CO,88.5
9,Cc1cc(Cl)ccc1S(=O)(=O)NCC(C)N1CCN(C)CC1 (centres undefined),74.3
10,C[C@H]1CN2C[C@H](O)CC2CN1Cc1ccncc1 (some centres undefined),-85.4
11,OCCN1CCOC2(CCCN(c3ncccn3)C2)C1 (centres undefined),-14.1
12,Cc1ccc([C@]2(O)CC[C@H]3CN(Cc4cc(C)c(O)c(C)c4)C[C@H]32)nc1,74.6
13,CCN(CC)C(=O)C1CCC2(CCNCC2)CO1 (centres undefined),-31.8
14,Cc1ccc(CN2C[C@@H]3CCCO[C@@H]3[C@H](N(C)Cc3ccco3)C2)s1,74.2
15,COc1ccnc(CN2CCCC(CCc3ccccc3)C2)c1OC (centres undefined),90.1
16,CCNC(=O)NC(=O)CNC1(c2noc(C)n2)CCCCC1,-46.9
17,O=S1(=O)C[C@@H]2[C@H](C1)N(Cc1ncc[nH]1)CCN2Cc1cccnc1,-89.75
18,O=C(C1CCCCC1)N1CCO[C@@H]2CNC[C@@H]21,-65.1
19,c1cncc(CN2CCN3C[C@H](Oc4cncnc4)C[C@H]3C2)c1,-155
20,CS(=O)(=O)NCc1cncc2c1CCN(CC1CCOC1)C2 (centres undefined),-80.3
21,CNC(=O)c1cn(C(C)(C)C)c2ncccc12,-148
22,CC(C)=CCN1C[C@@H]2CC[C@H]1CN(Cc1cc(=O)[nH]c(=O)[nH]1)C2,4.88
23,O=C1C[C@@H]2CC[C@H](CN1)N2C1CCSCC1,-19.5
24,Cc1ccc(C(=O)N2C[C@H]3CN(Cc4csc(C)n4)C[C@H]3C2)cn1,-173
